We go through 40 compounds from PubChem BioAssay (Tox21).

“And” between values parts separate entries of the source, which are not always exact repeats. Identical values can stand only once. Inconclusive results are not listed. Entries that show only a call come without a potency. The source made the active and inactive calls. Calls follow the shape of the dose curve; as a rule, active = well fitted activation curve with a large enough effect in the repeat runs; inconclusive = weak or mixed curves; inactive = no such curve, though single readings can be large or run the other way. Residues, ends and D or L forms follow the SMILES beside them.
Potency is read from the fitted curve at half-maximal effect.

The experiment can be described thus: qHTS assay for small molecules that induce genotoxicity in human embryonic kidney cells expressing luciferase-tagged ATAD5 (AID 651632). Also: nearly all actives have a fitted effect of over 15% in size. The settings on record: HEK293T ATAD5-luciferase induction, 16 h; series mostly up to 83.3 µM. The text has this:
U.S. Tox21 Program National Center for Advancing Translational Sciences [NCATS] NIH Chemical Genomics Center [NCGC] U.S. Environmental Protection Agency [EPA] National Institutes of Environmental Health Sciences [NIEHS] National Toxicology Program [NTP] U.S. Food and Drug Administration [FDA] Tox21 Assay Overview: As cancer cells divide rapidly and during every cell division they need to duplicate their genome by DNA replication. The failure to do so results in the cancer cell death. Based on this concept, many chemotherapeutic agents were developed but have limitations such as low efficacy and severe side effects etc. A new cell based assay was developed to find the compounds that effectively block DNA replication either by directly damaging DNA or by inhibiting other cellular mechanisms. Enhanced Level of Genome Instability Gene 1 (ELG1; human ATAD5) protein levels increase in response to various types of DNA damage. Using a luciferase reporter-gene tagged with ATAD5, a cell-based assay [developed by Kyungjae Myung, NHGRI, NIH] was used to measure the induction of ATAD5 in human embryonic kidney cells (HEK293T). So, increase in luciferase activity can be used to identify the compounds that cause genetic stress.
Tox21 Assay Protocol Summary: For genotoxicity screening, 2,000 cells in 5 uL/well were dispensed into white, solid-bottom 1536-well plates using a Multidrop Combi (Thermo Scientific) dispenser. Following transfer of 23 nL compound or DMSO vehicle by a pin tool, the plates were incubated 16 hr at 37C and 5% CO2. 5 ul Amplite (AAT Bioquest, Inc.) was then added to each plate and following 30 min incubation at room temperature, luciferase activity was quantified on a ViewLux CCD-based plate reader.
As to `O=C(O)CCC(=O)O`, the Potency result is “inactive”. In the case of `Cc1ccc(S(=O)(=O)NC(=O)NN2CCCCCC2)cc1`, the Potency entry was “inactive”.

For the compound `O=C(O)c1[nH]n(-c2ccc(S(=O)(=O)O)cc2)c(=O)c1N=Nc1ccc(S(=O)(=O)O)cc1`, the Potency entry was “inactive”.

In the case of `NC(N)=NC(=O)c1nc(Cl)c(N)nc1N`, the Potency entry is “inactive”. Consider `O=C1CN(/N=C/c2ccc([N+](=O)[O-])o2)C(=O)N1`, for which the Potency result was “inactive”.

Regarding `C1N2CN3CN1CN(C2)C3`, the Potency entry is “inactive”.

Turning to `CC1(C)[C@@H]2CC[C@@]1(C)C(=O)C2`, the Potency entry is “inactive”.

Regarding `C[C@]12C=CC(=O)C=C1CC[C@@H]1[C@@H]2[C@@H](O)C[C@@]2(C)[C@H]1CC[C@]2(O)C(=O)CO`, the Potency result is “inactive”. The result for `CCCCC(CC)COC(=O)/C=C/c1ccc(OC)cc1` (stereo not given) reads “inactive”; that for `O=C(c1ccccc1)C(O)c1ccccc1` (stereo not given), “inactive”. With `Cc1noc(NS(=O)(=O)c2ccc(N)cc2)c1C`, the Potency entry is “inactive”.

With `Cn1cc[nH]c1=S`, the Potency result was “inactive”. Turning to `Nc1ccc(S(=O)(=O)c2ccc(N)cc2)cc1`, the Potency entry is “inactive”.

As to `Cc1cc(=O)[nH]c(=S)[nH]1`, the Potency result was “inactive”. Regarding `CCCN(CCC)S(=O)(=O)c1ccc(C(=O)O)cc1`, the Potency entry was “inactive”. The result for `O=C(O)C(=O)O` reads “inactive”.

For `c1ccc2[nH]ccc2c1`, the Potency result is “inactive”. Consider `Cc1ccc(O)cc1`, for which the Potency entry was “inactive”. Regarding `Nc1ccc(S(=O)(=O)Nc2nccs2)cc1`, the Potency entry is “inactive”. On to `CCCCCCCCCCCCCCCC(=O)O`, for which the Potency result was “inactive”.

Turning to `Cc1cc(=O)n(-c2ccccc2)n1C`, the Potency entry is “inactive”. As to `O=c1ccc2ccccc2o1`, the Potency entry was “inactive”. The value for `Cc1ccccc1C(OCCN(C)C)c1ccccc1` (stereo not given) was “inactive”; that for `Oc1ccc(/C=C/c2cc(O)cc(O)c2)cc1` was 2.54 µM (active) and 2.46 µM (active) and 3.06 µM (active); that for `O=C(O)CS` was “inactive”. The result for `CCCC(CCC)C(=O)O` reads “inactive”. For `NC(N)=O`, the Potency entry was “inactive”.

`CC(=O)NS(=O)(=O)c1ccc(N)cc1`: the Potency entry is “inactive”. The value for `OC(Cn1cncn1)(Cn1cncn1)c1ccc(F)cc1F` was “inactive”; that for `COc1ccc2[nH]cc(CCNC(C)=O)c2c1` was “inactive”; that for `NC(=O)NC1NC(=O)NC1=O` (stereo not given) was “inactive”. In the case of `CCOc1ccc(NC(=O)CC(C)O)cc1` (stereo not given), the Potency entry is “inactive”. On to `CC(O)CN(CCN(CC(C)O)CC(C)O)CC(C)O` (stereo not given), for which the Potency entry is “inactive”. In the case of `O=C(O)c1cccc([N+](=O)[O-])c1`, the Potency result is “inactive”. Turning to `N=C(N)c1ccc(OCCCCCOc2ccc(C(=N)N)cc2)cc1`, the Potency entry was “inactive”. `CCCNC(=O)NS(=O)(=O)c1ccc(Cl)cc1`: the Potency result was “inactive”. As for `NS(=O)(=O)c1cc(C(=O)O)c(NCc2ccco2)cc1Cl`, the Potency result was “inactive”.

Turning to `CCCCOC(=O)CC(CC(=O)OCCCC)(OC(C)=O)C(=O)OCCCC`, the Potency entry is “inactive”. Take `COC(=O)[C@H](Cc1ccccc1)NC(=O)[C@@H](N)CC(=O)O` (H-Asp-Phe-OMe): the Potency entry was “inactive”.

For `CC(C)(Oc1ccc(C2CC2(Cl)Cl)cc1)C(=O)O` (stereo not given), the Potency result was “inactive”.
